The whole screen tested about 4,000 compounds, of which about 15 (0.4%) were called active.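 The calls were made as follows: active = calcium fluorescence ratio, averaged over duplicates, at least 3 SD of the buffer-well ratio, meaning a nonspecific response in receptor-free cells; inactive = the rest.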 The list is a sample of the results.
Assay: nonspecific Ca2+ flux in HEK293 lacking MrgX1 – cell-based, Fluo-4 calcium flux, duplicate, counter-screen for MrgX1 allosteric activator project, primary screen (AID 624114)
Conditions: parental HEK293 calcium flux, Fluo-4 fluorescence ratio; at 10 µM
With `O=C(NC1CCCCC1)C1c2ccccc2C(=O)N1Cc1ccco1` (stereo not drawn) the outcome was “inactive”. In the case of `Cc1cc2oc3ccc(NCCC4CCCN4C)cc3c(=O)c2cc1C` (stereo not drawn), the outcome is reported as “inactive”. In the case of `COCCCNC(=O)C1CCN(c2ccc(N3CCOCC3)nn2)CC1`, the outcome is reported as “inactive”. For `Cc1cc(Br)ccc1NC(=O)c1cnc(N2CCN(c3ccccn3)CC2)c2ccccc12`, the outcome was “inactive”. With `Cc1ccc(S(=O)(=O)N(C)c2nc3ccccc3n3c(C(C)C)nnc23)cc1` the outcome was “inactive”. With `CC1CCN(S(=O)(=O)c2nnc(NC(=O)COc3ccccc3F)s2)CC1` the outcome was “inactive”. For `Cc1ccc(-c2nn(C(C)(C)C)c3ncnc(N)c23)cc1`, the outcome was “inactive”. In the case of `CCC1CCCCN1CCNC(=O)c1[nH]c(C)c(C(C)=O)c1C` (stereo not drawn), the outcome is reported as “inactive”. With `O=C(CSc1ncccn1)NC(=O)NCc1ccccc1` the outcome was “inactive”. With `CC1CCCCN1S(=O)(=O)c1ccc(C(=O)Nc2nnc(-c3cccs3)o2)cc1` (stereo not drawn) the outcome was “inactive”. For `O=C(Nc1nc2c(F)cc(F)cc2s1)C1COc2ccccc2O1` (stereo not drawn), the outcome was “inactive”. With `O=C1C(=O)N(CC2COc3ccccc3O2)c2ccccc21` (stereo not drawn) the outcome was “inactive”. In the case of `COc1cccc(CNC(=O)C2CCN(S(=O)(=O)c3cccc4cccnc34)CC2)c1`, the outcome is reported as “inactive”. For `COc1ccc(C(=O)NC(=S)NNC(=O)CCc2ccccc2)cc1`, the outcome was “inactive”. In the case of `CCOC(=O)C1=C(O)/C(=C/c2cc(C)n(-c3ccccc3)c2C)N=C1C`, the outcome is reported as “inactive”. For `Cc1ccc2nc(Nc3ccccc3)cc(C)c2c1`, the outcome was “inactive”. With `Cc1ccc(Cc2cnc(N)s2)o1` the outcome was “inactive”. In the case of `O=C(CSc1nncn1-c1cccnc1)N1CCOCC1`, the outcome is reported as “inactive”. With `COc1ccc(OC)c(C(=O)c2ccc(Cl)cc2)c1` the outcome was “inactive”. In the case of `CCCc1cc(=S)n2c([nH]c3ccccc32)c1C#N`, the outcome is reported as “inactive”. With `Nc1cc(OC(=O)c2ccccc2Br)nn1S(=O)(=O)c1ccccc1` the outcome was “inactive”. For `CC(C)(C)n1c(=O)[nH]c2c(c1=O)CCC2`, the outcome was “inactive”. For `CCOC1CCCCC1NS(=O)(=O)c1ccc(Cl)cc1` (stereo not drawn), the outcome was “inactive”. For `C=CCOc1cccc(C2C(C(=O)c3ccc(C)o3)=C(O)C(=O)N2c2nnc(C)s2)c1` (stereo not drawn), the outcome was “inactive”. For `Cc1cccc(-n2c(Cc3cc(=O)[nH]c(=O)[nH]3)nnc2SC(C)C)c1`, the outcome was “inactive”. With `O=C1CCCc2c1nc(-c1cccc(Cl)c1)n2O` the outcome was “inactive”. With `Cc1nc(N2CCN(c3ccccn3)CC2)c2c(C)c(C(=O)Nc3ccc(F)c(Cl)c3)sc2n1` the outcome was “inactive”. In the case of `Cc1cc(C)n(CCNC(=O)CC2C(=O)NCCN2Cc2ccc(C)o2)n1` (stereo not drawn), the outcome is reported as “inactive”. With `COc1ccc(S(=O)(=O)N2CCN(C(=O)NC3CCCCC3)CC2)cc1` the outcome was “inactive”. For `CCCCC(=O)Nc1ccc2c(c1)C(=O)NC2=O`, the outcome was “inactive”. In the case of `Cc1nn(-c2ccccc2)c(C)c1NC(=O)COc1ccc(Cl)cc1Cl`, the outcome is reported as “inactive”. For `Cc1ccc(-n2[nH]c(C)c(/C=N/N3C(=O)c4cccc5cccc(c45)C3=O)c2=O)cc1`, the outcome was “inactive”. For `COC(=O)Cc1cc(=O)n(-c2nc3ccccc3s2)[nH]1`, the outcome was “inactive”. For `O=C1C(Cc2ccc(O)cc2)NC(=S)N1Cc1ccccc1` (stereo not drawn), the outcome was “inactive”. With `Clc1ccc(C=NC23CN4CN(CN(C4)C2)C3)cc1` the outcome was “inactive”. In the case of `CC(C)CC(=O)NC(=S)NNC(=O)c1cccc([N+](=O)[O-])c1`, the outcome is reported as “inactive”. With `Cc1[nH][nH]c(=O)c1C(c1ccc(-c2ccc(Cl)cc2)o1)c1c(C)[nH][nH]c1=O` the outcome was “inactive”. For `O=C(Oc1ccc(C(=S)N2CCOCC2)cc1)c1ccc(F)cc1`, the outcome was “inactive”. For `COC(=O)c1ccc(C2C3=C(Nc4nnnn42)c2ccccc2OC3)cc1` (stereo not drawn), the outcome was “inactive”. In the case of `Clc1ccc(-c2nc3ccccn3c2CN2CCSCC2)cc1`, the outcome is reported as “inactive”. For `CCOCc1nnc(NC(=O)CCC2CCCCC2)s1`, the outcome was “inactive”. With `Cc1ccc2nc(-c3ccc(NC(=O)CN(C)S(=O)(=O)c4ccccc4)cc3)sc2c1` the outcome was “inactive”. For `Cc1ccc(N/C(N)=N/c2nc(C(F)(F)F)cc(C(F)(F)F)n2)cc1`, the outcome was “inactive”. For `Cc1cccc(NC(=O)C(C)N2C(=O)C3C4CC(C(Br)C4Br)C3C2=O)c1` (stereo not drawn), the outcome was “inactive”. In the case of `O=c1cc(CSc2ccccn2)nc(N2CCN(c3ccccc3)CC2)[nH]1`, the outcome is reported as “inactive”. In the case of `CCN(c1cccc(C)c1)S(=O)(=O)c1ccc(-c2coc(C)n2)cc1`, the outcome is reported as “inactive”. For `CC(C)CC(=O)N/C(N)=N/c1nc2ccccc2s1`, the outcome was “inactive”. In the case of `Cc1nn(-c2ccccc2)c2c1C(c1ccc(F)cc1)C(C#N)=C(N)O2` (stereo not drawn), the outcome is reported as “inactive”. With `CCOc1ccc(C(=O)NC2CCN(S(=O)(=O)CC)CC2)cc1` the outcome was “inactive”. For `CCOC(=O)CNC(=O)CSc1nc2cccnc2n1CC`, the outcome was “inactive”. For `Cc1nc(C)c(-c2csc(NCCc3ccccc3)n2)s1`, the outcome was “inactive”. In the case of `C(=N\n1cnnc1)/c1cccnc1`, the outcome is reported as “inactive”. For `Cc1cccc(NC(=O)COc2ccccc2C)n1`, the outcome was “inactive”. For `O=C(Nc1ccc(Br)cc1F)C1CC(=O)N(C2CCCCC2)C1` (stereo not drawn), the outcome was “inactive”. In the case of `COc1ccc(Cc2nc(-c3ccccn3)no2)cc1OC`, the outcome is reported as “inactive”. For `COC(=O)c1ccc(COC(=O)C2CCN(S(=O)(=O)c3c(Cl)cccc3Cl)CC2)o1`, the outcome was “inactive”. With `COCC(C)NC(=O)c1ccc(Cl)c(Cl)c1` (stereo not drawn) the outcome was “inactive”. In the case of `CCOc1ccc(C2=CC(c3ccccc3)n3ncnc3N2)cc1` (stereo not drawn), the outcome is reported as “inactive”. For `CCOC(=O)Cc1csc(SCc2cc(=O)oc3cc(O)ccc23)n1`, the outcome was “inactive”. For `O=C(Nc1ccc(Cl)cc1)Nc1ccc(Oc2cccnc2)nc1`, the outcome was “inactive”. With `O=C(COc1ccc(Cl)cc1)NC(=S)Nc1ccccc1N1CCOCC1` the outcome was “inactive”. In the case of `N#CC1=C(N)Oc2c(sc3ccccc23)C1c1ccco1` (stereo not drawn), the outcome is reported as “inactive”. In the case of `O=C(CN1CCN(c2ccccn2)CC1)NC1CCCCC1`, the outcome is reported as “inactive”. With `COc1ccc(S(=O)(=O)N2CCOCC2)c(C)c1C` the outcome was “inactive”. With `Cc1cc2ncn(CCCCOc3ccccc3)c2cc1C` the outcome was “inactive”. With `CCN(CC)c1ccc2oc(=O)c(C)nc2c1` the outcome was “inactive”. For `CN1C(CC(=O)Nc2ccc(Br)cc2)c2ccccc2CC1(C)C` (stereo not drawn), the outcome was “inactive”. For `COc1ccc(C(=O)NC(=S)NC2CCCCC2)cc1`, the outcome was “inactive”. In the case of `O=C(Nc1ccccc1Cl)N1CCN(c2ccc3nncn3n2)CC1`, the outcome is reported as “inactive”. In the case of `COC(=O)c1c(NC(=O)c2c(Cl)cnn2C)sc(C)c1C`, the outcome is reported as “inactive”. For `CCOC(=O)c1[nH]c2ccc(C)cc2c1N=C(C)N(C)C`, the outcome was “inactive”. In the case of `Cc1cccc(Cn2cnc3c(N)c(C)c(C)cc32)c1`, the outcome is reported as “inactive”. With `Cc1ccc(OC(=O)c2cc3ccccc3o2)cc1` the outcome was “inactive”. For `CCOC(=O)c1cn(Cc2cccc(C)c2)nn1`, the outcome was “inactive”. For `C=CCNC(=O)c1csc(-c2ccccc2)n1`, the outcome was “inactive”. With `O=C(c1cccs1)C1C(c2ccc(Br)cc2)NC(=S)NC1(O)C(F)(F)F` (stereo not drawn) the outcome was “inactive”. In the case of `CC(=O)Nc1ccc(OC(=O)COc2ccc(Br)cc2)cc1`, the outcome is reported as “inactive”. With `O=C(c1ccc(O)cc1)c1ccc(C(=O)O)c(C(=O)O)c1` the outcome was “inactive”. With `O=C1Cc2ccccc2Sc2ccc(Cl)cc21` the outcome was “inactive”. With `CC(Oc1ccc(F)cc1)C(=O)Nc1ccccc1C(=O)NC1CC1` (stereo not drawn) the outcome was “inactive”. For `O=C(c1ccc(OC2CCN(C(=O)c3cccnc3)CC2)cc1)N1CCCCCC1`, the outcome was “inactive”. In the case of `O=C(COC(=O)c1ccc(NS(=O)(=O)c2cccs2)cc1O)Nc1ccc(F)cc1`, the outcome is reported as “inactive”. For `COc1cc(C(F)(F)F)nc2c(Br)c(C(C)(C)C)nn12`, the outcome was “inactive”. For `Cc1cc(Nc2cc(N3CCN(C)CC3)nc(Sc3ccc(NC(=O)C4CC4)cc3)n2)n[nH]1`, the outcome was “inactive”. For `CC(=O)N1c2ccc(S(=O)(=O)N3CCCC(C(=O)Nc4cccc(Cl)c4)C3)cc2CC1C` (stereo not drawn), the outcome was “inactive”. With `CCCCOC(=O)CNc1nnc(SCC(=O)OCC)[nH]c1=O` the outcome was “inactive”. With `COc1ccc(OC)c(Nc2nc3ccccc3n3cnnc23)c1` the outcome was “inactive”. With `Fc1cccc(Cl)c1COc1ccc(-c2nnco2)cc1` the outcome was “inactive”.

Source: PubChem BioAssay AID624114 (Johns Hopkins Ion Channel Center, 2012)
